Measured values from the antibiotic and cytotoxicity screens of Wong et al. (2023).
Screen size: about 39,000 compounds; about 3,300 (8.5%) were called active. The full list was thinned out, with actives kept by preference.

system: HepG2; test: cytotoxicity call (relative viability < 0.9); settings: 10 µM

**Q.** COc1ccc(NC(=O)Nc2ccc3c(c2)C(=O)N([C@H](C)CO)C[C@H](C)[C@H](CN(C)S(=O)(=O)c2ccc(F)cc2)OCCCC[C@H](C)O3)cc1 was tested. Which cytotoxicity call did it give?
**A.** inactive

**Q.** CCCNC(=O)N1C[C@H]2[C@@H](c3ccccc31)[C@H](CO)N2C(=O)CN1CCOCC1 was tested. Which cytotoxicity call did it give?
**A.** inactive

**Q.** For COc1ccc([Si](C)(C)[C@H]2[C@H](CCn3cc([C@H](O)c4ccccc4)nn3)O[C@@]3(C(=O)N(c4ccccc4)c4ccccc43)[C@@H]2C)cc1, which cytotoxicity call is on record?
**A.** inactive

**Q.** With O=C(CN1CCOCC1)N[C@@H]1CC[C@@H](CCNC(=O)Nc2cc(F)ccc2F)O[C@@H]1CO as the compound, how does the cytotoxicity call read?
**A.** inactive

**Q.** How did the cytotoxicity call turn out when COc1ccc(-c2c(C)oc3ccc(Cl)cc23)cc1 was run?
**A.** active

**Q.** COc1ccc(S(=O)(=O)N(C)C[C@H]2Oc3ncc(Br)cc3C(=O)N([C@@H](C)CO)C[C@@H]2C)cc1 was tested. Which cytotoxicity call did it give?
**A.** inactive

**Q.** How did the cytotoxicity call turn out when COCCOC(=O)C1=C(C)NC(C)=C(C(=O)OC(C)C)C1c1cccc([N+](=O)[O-])c1 (configuration not stated) was run?
**A.** inactive

**Q.** Which cytotoxicity call does the source give for O=C(N[C@@H](c1ccc(-c2ccccc2)cc1)c1cnccn1)C1CCN(Cc2ccc(Cl)c(Cl)c2)CC1 here?
**A.** inactive

**Q.** COc1ccc(S(=O)(=O)Nc2ccc3c(c2)C(=O)N([C@H](C)CO)C[C@H](C)[C@H](CN(C)C(=O)CCC(F)(F)F)OCCCC[C@H](C)O3)cc1 was tested. Which cytotoxicity call did it give?
**A.** inactive

**Q.** With CN(C)CCC=C1c2ccccc2COc2ccccc21.Cl as the compound, how does the cytotoxicity call read?
**A.** active

**Q.** For Cc1ccc(S(=O)(=O)N(C)C[C@H]2Oc3c(NC(=O)C4CCOCC4)cccc3C(=O)N([C@H](C)CO)C[C@H]2C)cc1, which cytotoxicity call is on record?
**A.** inactive

**Q.** How did the cytotoxicity call turn out when COc1ccc(NC(=O)Nc2ccc3c(c2)C(=O)N([C@@H](C)CO)C[C@H](C)[C@H](CN(C)Cc2ccc(C(F)(F)F)cc2)O3)cc1 was run?
**A.** inactive

**Q.** For Cc1noc(C)c1NC(=O)Nc1ccc2c(c1)C(=O)N([C@@H](C)CO)C[C@@H](C)[C@@H](CN(C)Cc1ccc3c(c1)OCO3)OCCCC[C@H](C)O2, which cytotoxicity call is on record?
**A.** inactive

**Q.** Which cytotoxicity call does the source give for C=CCN(C#N)c1nc(N(C)C)nc(N(C)C)n1 here?
**A.** inactive

**Q.** For C[C@@H]1CN([C@H](C)CO)C(=O)Cc2cc(NC(=O)NC3CCCCC3)ccc2O[C@H]1CN(C)S(=O)(=O)c1cn(C)cn1, which cytotoxicity call is on record?
**A.** inactive

**Q.** For C[C@H]1CCCCO[C@@H](CN(C)C(=O)NC2CCCCC2)[C@@H](C)CN([C@@H](C)CO)C(=O)c2cc(NS(=O)(=O)c3ccc(Cl)cc3)ccc2O1, which cytotoxicity call is on record?
**A.** inactive

**Q.** How did the cytotoxicity call turn out when C[C@H]1CN([C@@H](C)CO)C(=O)c2c(c3ccccc3n2C)-c2ccccc2CO[C@@H]1CN(C)Cc1ccccc1 was run?
**A.** inactive

**Q.** With COc1ccc(CN(C)C[C@H]2OCCCC[C@@H](C)Oc3ccc(NC(=O)CCC(F)(F)F)cc3C(=O)N([C@H](C)CO)C[C@H]2C)cc1 as the compound, how does the cytotoxicity call read?
**A.** inactive

**Q.** COc1ccc(CN(C)C[C@H]2OCCCC[C@@H](C)Oc3ccc(NC(=O)c4ccncc4)cc3C(=O)N([C@@H](C)CO)C[C@@H]2C)cc1 was tested. Which cytotoxicity call did it give?
**A.** inactive

**Q.** For O=C(NCC(F)(F)F)[C@@H]1c2ccccc2C(=O)N(Cc2cc(C(F)(F)F)cc(C(F)(F)F)c2)[C@H]1c1ccc(CO)cc1, which cytotoxicity call is on record?
**A.** inactive

**Q.** How did the cytotoxicity call turn out when COCCOC(=O)C1=C(C)NC(C)=C(C(=O)OCC=Cc2ccccc2)C1c1cccc([N+](=O)[O-])c1 (configuration not stated) was run?
**A.** active

**Q.** How did the cytotoxicity call turn out when Cc1noc(C)c1NC(=O)N(C)C[C@@H]1Oc2ccc(NS(=O)(=O)c3ccccc3)cc2CC(=O)N([C@H](C)CO)C[C@@H]1C was run?
**A.** inactive

**Q.** How did the cytotoxicity call turn out when Cc1ccc(S(=O)(=O)N(C)C[C@@H]2Oc3ccc(NS(=O)(=O)c4c(C)noc4C)cc3CC(=O)N([C@@H](C)CO)C[C@H]2C)cc1 was run?
**A.** inactive

**Q.** Which cytotoxicity call does the source give for C[C@H]1CN([C@@H](C)CO)C(=O)c2cc(NS(=O)(=O)c3cccs3)ccc2O[C@@H]1CN(C)S(=O)(=O)c1ccc(F)cc1 here?
**A.** inactive

**Q.** For C[C@H](CO)N1C[C@H](C)[C@@H](CN(C)S(=O)(=O)c2ccc(Cl)cc2)OCCCC[C@H](C)Oc2ccc(NC(=O)Nc3ccccc3)cc2C1=O, which cytotoxicity call is on record?
**A.** inactive

**Q.** For C[C@H](CO)N1C[C@H](C)[C@H](CN(C)Cc2ccc(C(=O)O)cc2)Oc2ccc(NC(=O)Nc3ccc(C(F)(F)F)cc3)cc2C1=O, which cytotoxicity call is on record?
**A.** inactive

**Q.** COc1ccc(NC(=O)N(C)C[C@@H]2Oc3ccc(NC(=O)C4CC4)cc3CC(=O)N([C@@H](C)CO)C[C@H]2C)cc1 was tested. Which cytotoxicity call did it give?
**A.** inactive

**Q.** Which cytotoxicity call does the source give for C[C@@H]1CN([C@H](C)CO)C(=O)Cc2cc(NS(=O)(=O)c3ccc(F)cc3)ccc2O[C@@H]1CN(C)Cc1ccc(-c2ccccc2)cc1 here?
**A.** active

**Q.** With CCc1c(C)[nH]c2ncnn2c1=O as the compound, how does the cytotoxicity call read?
**A.** inactive

**Q.** With N#Cc1cn(C2CCCCC2)c(=O)[nH]c1=O as the compound, how does the cytotoxicity call read?
**A.** inactive

**Q.** How did the cytotoxicity call turn out when C[C@@H]1CCCCO[C@@H](CN(C)Cc2ccccc2)[C@H](C)CN([C@@H](C)CO)C(=O)c2cc(NC(=O)Nc3ccc(C(F)(F)F)cc3)ccc2O1 was run?
**A.** active

**Q.** How did the cytotoxicity call turn out when C[C@H](CO)N1C[C@H](C)[C@@H](CN(C)C(=O)NC2CCCCC2)Oc2ccc(NC(=O)Nc3ccc(C(F)(F)F)cc3)cc2C1=O was run?
**A.** inactive

**Q.** Which cytotoxicity call does the source give for C=CCN(Cc1ccccc1)C(=O)[C@@H]1N(CCOCCO)C(=O)[C@@H]2[C@H](C(=O)O)[C@@H]3C=C[C@@]21O3 here?
**A.** inactive

**Q.** For CC(C)NC(=O)N(C)C[C@H]1Oc2c(NS(=O)(=O)c3ccc(F)cc3)cccc2C(=O)N([C@H](C)CO)C[C@@H]1C, which cytotoxicity call is on record?
**A.** inactive

**Q.** Which cytotoxicity call does the source give for Cc1noc(C)c1S(=O)(=O)Nc1ccc2c(c1)C(=O)N([C@@H](C)CO)C[C@H](C)[C@H](CN(C)C(=O)Nc1cccc3ccccc13)OCCCC[C@H](C)O2 here?
**A.** inactive

**Q.** With C[C@H](CO)N1C[C@H](C)[C@@H](CN(C)Cc2ccccc2)Oc2c(NC(=O)c3ccc(-c4nccs4)cc3)cccc2C1=O as the compound, how does the cytotoxicity call read?
**A.** inactive

**Q.** With C[C@@H]1CN([C@@H](C)CO)C(=O)Cc2cc(NC(=O)Nc3ccc(C(F)(F)F)cc3)ccc2O[C@@H]1CN(C)Cc1ccccc1 as the compound, how does the cytotoxicity call read?
**A.** active

**Q.** How did the cytotoxicity call turn out when COC(=O)CCc1ccc(OC)cc1O was run?
**A.** inactive

**Q.** CC(C)NCC(O)c1ccc2ccccc2c1.Cl (configuration not stated) was tested. Which cytotoxicity call did it give?
**A.** inactive

**Q.** Which cytotoxicity call does the source give for C[C@@H]1CCCCO[C@@H](CN(C)Cc2ccc(C(F)(F)F)cc2)[C@H](C)CN([C@H](C)CO)C(=O)c2cc(NC(=O)c3ccccc3)ccc2O1 here?
**A.** inactive

**Q.** C[C@H](CO)N1C[C@H](C)[C@H](CN(C)Cc2ccc(Oc3ccccc3)cc2)Oc2ccc(NC(=O)c3ccncc3)cc2C1=O was tested. Which cytotoxicity call did it give?
**A.** active

**Q.** With C[C@H]1CN([C@@H](C)CO)C(=O)c2ccccc2-c2ccccc2CO[C@H]1CN(C)C(=O)c1cc(Cl)cc(Cl)c1 as the compound, how does the cytotoxicity call read?
**A.** inactive

**Q.** For COc1ccc(CN(C)C[C@H]2OCCCC[C@@H](C)Oc3ccc(NC(=O)Nc4ccc5c(c4)OCO5)cc3C(=O)N([C@H](C)CO)C[C@H]2C)cc1, which cytotoxicity call is on record?
**A.** active

**Q.** For C[C@H](CO)N1C[C@H](C)[C@H](CN(C)Cc2ccc(-c3ccccc3)cc2)Oc2c(NS(=O)(=O)c3ccccc3)cccc2C1=O, which cytotoxicity call is on record?
**A.** inactive

**Q.** With C=C(NC(=O)C(=C)NC(=O)c1csc(C2=NC3c4csc(n4)C4NC(=O)c5csc(n5)C(C(C)(O)C(C)O)NC(=O)C5CSC(=N5)C(=CC)NC(=O)C(C(C)O)NC(=O)c5csc(n5)C3(CC2)NC(=O)C(C)NC(=O)C(=C)NC(=O)C(C)NC(=O)C(C(C)CC)NC2C=Cc3c(C(C)O)cc(nc3C2O)C(=O)OC4C)n1)C(N)=O (configuration not stated) as the compound, how does the cytotoxicity call read?
**A.** active

**Q.** Which cytotoxicity call does the source give for COc1ccc(S(=O)(=O)N(C)C[C@H]2OCc3cnnn3CCCC(=O)N([C@H](C)CO)C[C@H]2C)cc1 here?
**A.** inactive

**Q.** For C[C@@H]1CN([C@H](C)CO)C(=O)c2cc(NS(C)(=O)=O)ccc2O[C@@H]1CN(C)S(=O)(=O)c1ccc(F)cc1, which cytotoxicity call is on record?
**A.** inactive

**Q.** With C[C@@H]1CCCCO[C@H](CN(C)C(=O)Nc2ccc(C(F)(F)F)cc2)[C@@H](C)CN([C@H](C)CO)C(=O)c2cc(NC(=O)Nc3ccccc3)ccc2O1 as the compound, how does the cytotoxicity call read?
**A.** inactive

**Q.** For CCCN(C)C[C@@H]1OCCCC[C@H](C)Oc2ccc(NC(=O)Nc3ccc4c(c3)OCO4)cc2C(=O)N([C@H](C)CO)C[C@@H]1C, which cytotoxicity call is on record?
**A.** inactive

**Q.** With C[C@H](CO)N1C[C@H](C)[C@@H](CN(C)Cc2ccccc2)OCCCC[C@H](C)Oc2ccc(NS(=O)(=O)c3ccc(Cl)cc3)cc2C1=O as the compound, how does the cytotoxicity call read?
**A.** inactive

**Q.** Which cytotoxicity call does the source give for C[C@H]1CN([C@@H](C)CO)C(=O)c2cc(NC(=O)C3CCCCC3)ccc2O[C@H]1CN(C)C(=O)Nc1ccc(C(F)(F)F)cc1 here?
**A.** inactive

**Q.** How did the cytotoxicity call turn out when C=CCNC(=O)[C@H]1[C@@H]2C(=O)O[C@@H](c3ccccc3)[C@@H](c3ccccc3)N2[C@@H](c2ccc(O)cc2)[C@]12C(=O)N(C(=O)OCCOC)c1ccc(C#CC3(O)CCCCCC3)cc12 was run?
**A.** inactive

**Q.** How did the cytotoxicity call turn out when C[C@@H]1CCCCO[C@H](CN(C)Cc2ccc(C(F)(F)F)cc2)[C@H](C)CN([C@@H](C)CO)C(=O)c2cc(NC(=O)C3CCCCC3)ccc2O1 was run?
**A.** active

**Q.** How did the cytotoxicity call turn out when COCC(=O)N1C[C@H](C)[C@@H](OC)CN(C)C(=O)c2cc(NC(=O)c3cc(C)on3)ccc2OC[C@H]1C was run?
**A.** inactive

**Q.** Cc1ccc(S(=O)(=O)N[C@@H]2C=C[C@H](CC(=O)NCCN3CCCCC3)O[C@H]2CO)cc1 was tested. Which cytotoxicity call did it give?
**A.** inactive

**Q.** For C[C@@H]1CN([C@H](C)CO)C(=O)c2c(c3ccccc3n2C)-c2ccccc2CO[C@@H]1CN(C)C(=O)Nc1ccc(F)cc1, which cytotoxicity call is on record?
**A.** inactive

**Q.** For COC(=O)Nc1nc2ccc(S(=O)c3ccccc3)cc2[nH]1 (configuration not stated), which cytotoxicity call is on record?
**A.** active

**Q.** With COc1ccc(C[C@H]2c3cc(OC)c(OC)cc3CC[N@+]2(C)CCC(=O)OCCCCCOC(=O)CC[N@+]2(C)CCc3cc(OC)c(OC)cc3[C@@H]2Cc2ccc(OC)c(OC)c2)cc1OC as the compound, how does the cytotoxicity call read?
**A.** inactive

**Q.** How did the cytotoxicity call turn out when C[C@H](CO)N1C[C@H](C)[C@@H](CN(C)Cc2ccc(Cl)c(Cl)c2)Oc2ccc(NS(=O)(=O)c3ccc(F)cc3)cc2CC1=O was run?
**A.** inactive

**Q.** Which cytotoxicity call does the source give for Cc1noc(C)c1NC(=O)N(C)C[C@@H]1Oc2ccc(NC(=O)C3CC3)cc2CC(=O)N([C@@H](C)CO)C[C@H]1C here?
**A.** inactive

**Q.** COc1ccc(S(=O)(=O)Nc2ccc3c(c2)C(=O)N([C@H](C)CO)C[C@@H](C)[C@H](CN(C)Cc2ccc(Cl)c(Cl)c2)OCCCC[C@@H](C)O3)cc1 was tested. Which cytotoxicity call did it give?
**A.** active

**Q.** How did the cytotoxicity call turn out when COc1ccc(CN(C)C[C@@H]2Oc3ccc(NS(C)(=O)=O)cc3CC(=O)N([C@H](C)CO)C[C@@H]2C)cc1 was run?
**A.** inactive
